The entries come from a sample that favours hits as a whole.
KDM5B inh = KDM5B demethylase inhibition; KDM5B demethylase, FDH-coupled NADH fluorescence (FDH is formaldehyde dehydrogenase); Potency, µM (doses to about 57.7 µM), actives largely listed as inhibitors; hit rate 2.6% among 220,000; active = well fitted inhibition curve with a large enough effect; also: 0% is about no effect; nearly all actives have a fitted effect of over 70% in size
Target sequence (Q9UGL1 whole entry, looked up): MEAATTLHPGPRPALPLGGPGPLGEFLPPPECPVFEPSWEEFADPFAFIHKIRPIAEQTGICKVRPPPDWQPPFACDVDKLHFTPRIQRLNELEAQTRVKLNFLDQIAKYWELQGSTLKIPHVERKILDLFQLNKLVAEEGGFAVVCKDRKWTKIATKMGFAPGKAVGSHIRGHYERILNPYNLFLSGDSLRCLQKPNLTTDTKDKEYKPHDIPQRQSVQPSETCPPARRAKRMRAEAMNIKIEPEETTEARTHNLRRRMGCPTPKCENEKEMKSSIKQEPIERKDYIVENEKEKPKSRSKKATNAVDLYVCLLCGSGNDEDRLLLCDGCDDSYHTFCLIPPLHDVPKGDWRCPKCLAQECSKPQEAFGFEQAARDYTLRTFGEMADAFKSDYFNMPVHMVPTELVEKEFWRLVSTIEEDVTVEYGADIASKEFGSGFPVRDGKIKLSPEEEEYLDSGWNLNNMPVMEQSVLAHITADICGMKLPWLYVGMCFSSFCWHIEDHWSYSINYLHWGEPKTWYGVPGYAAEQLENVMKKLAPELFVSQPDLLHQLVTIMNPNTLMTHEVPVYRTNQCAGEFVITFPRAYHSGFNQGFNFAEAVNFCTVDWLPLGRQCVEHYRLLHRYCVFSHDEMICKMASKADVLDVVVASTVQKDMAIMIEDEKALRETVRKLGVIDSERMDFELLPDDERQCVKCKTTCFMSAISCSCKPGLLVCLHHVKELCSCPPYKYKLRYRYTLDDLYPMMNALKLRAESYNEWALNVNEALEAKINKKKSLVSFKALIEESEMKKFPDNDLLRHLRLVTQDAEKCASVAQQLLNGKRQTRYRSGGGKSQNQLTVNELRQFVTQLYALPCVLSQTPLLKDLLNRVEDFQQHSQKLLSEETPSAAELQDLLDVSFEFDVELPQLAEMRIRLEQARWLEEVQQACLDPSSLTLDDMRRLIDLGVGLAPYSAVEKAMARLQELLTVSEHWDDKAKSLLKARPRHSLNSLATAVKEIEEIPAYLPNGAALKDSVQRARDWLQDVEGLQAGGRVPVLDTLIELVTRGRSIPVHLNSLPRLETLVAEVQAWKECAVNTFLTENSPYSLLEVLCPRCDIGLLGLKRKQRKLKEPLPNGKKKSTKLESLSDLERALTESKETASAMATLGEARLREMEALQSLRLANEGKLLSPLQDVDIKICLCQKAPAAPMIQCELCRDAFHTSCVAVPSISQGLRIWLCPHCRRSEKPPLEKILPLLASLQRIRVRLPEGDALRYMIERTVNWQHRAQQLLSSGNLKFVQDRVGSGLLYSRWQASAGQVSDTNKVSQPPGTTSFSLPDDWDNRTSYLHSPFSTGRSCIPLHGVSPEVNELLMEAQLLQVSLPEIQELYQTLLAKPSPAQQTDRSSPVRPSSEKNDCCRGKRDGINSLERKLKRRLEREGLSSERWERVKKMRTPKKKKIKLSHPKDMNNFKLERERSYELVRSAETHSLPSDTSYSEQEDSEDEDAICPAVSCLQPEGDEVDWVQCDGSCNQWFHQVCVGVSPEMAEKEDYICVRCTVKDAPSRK
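Here, H3K4me3 peptide (12.5 µM in substrate mix) is demethylated by KDM5BΔAP, 200 nM final, after 10 min compound exposure. Formaldehyde product is coupled through FDH (0.25 U/mL in mix) to NADH fluorescence; 30-min ΔRFU feeds dose-response curves.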
An asterisk follows results filed as active. Potency is read from the fitted curve at half-maximal effect.

What do the screens show for `O=C(c1cccc(Cl)c1)N1CCC2(CC1)N=C(c1ccc(Br)cc1)NO2`?
KDM5B inh: inactive

Results for Cc1ccc(CNCc2c(C(=O)O)c(C)n(Cc3c(C)cc(C)cc3C)c2C)cc1 ?
KDM5B inh: inactive

How did CC(=O)Nc1cc(C(=O)N2CCC(C)CC2)c2ccc(C)nc2c1 do in these assays?
KDM5B inh: 22µM*

Results for CC(=O)N1Cc2ccccc2OC2(CCN(C(=O)N(C)C)CC2)C1 ?
KDM5B inh: inactive

Results for CC(C)(CO)NCc1cccc2ccccc12 ?
KDM5B inh: inactive

How did Cc1noc(-c2cccs2)c1C(=O)NC(C)c1ccccc1 (configuration not stated) do in these assays?
KDM5B inh: 25µM*

How did CCc1ccc2oc(C(=O)Nc3ccc(S(=O)(=O)Nc4onc(C)c4C)cc3)cc(=O)c2c1 do in these assays?
KDM5B inh: inactive

How did Cc1ccc(C(=O)Nc2cccc(-c3nnc4n3CCCC4)c2)c(C)c1 do in these assays?
KDM5B inh: inactive

Results for Cc1ccsc1-c1[nH]nc2ncc(-c3ccccc3)nc12 ?
KDM5B inh: inactive

What do the screens show for `O=C(O)c1cc(C2CC2)nc2c1c(C1CC1)nn2-c1ccc(F)cc1`?
KDM5B inh: inactive

What do the screens show for `O=C(NCC1(c2ccccc2)CC1)c1cccc(S(=O)(=O)N2CCOCC2)c1`?
KDM5B inh: inactive

Results for COc1ccc(C(=O)N2CCc3ccc(C(=O)NCC(C)C)cc32)cc1 ?
KDM5B inh: inactive

How did COC1CCC(C(=O)N2CCCn3nc(C)c(-c4ccccc4Oc4ccccc4)c32)CC1 (configuration not stated) do in these assays?
KDM5B inh: inactive

What do the screens show for `COc1cccc(-c2cc(-c3cccnc3)c3cncn3c2)c1OC`?
KDM5B inh: 35µM*

How did CCN(CC)C(=O)CCc1c(C)nn(-c2cccc(C)c2)c1Oc1ccc(F)cc1F do in these assays?
KDM5B inh: inactive

What do the screens show for `CCc1ccc(CNC(=O)c2c(C)oc3nc(C)nc(N4CCCC4)c23)cc1`?
KDM5B inh: inactive

What do the screens show for `COc1ccccc1NC(=O)N1CCc2cc(OC)c(OC)cc2C1CNC(=O)C(C)C` (configuration not stated)?
KDM5B inh: inactive

What do the screens show for `Cc1noc(-c2ccc(OC(F)(F)F)cc2)c1C(=O)NC(C)CCc1ccccc1` (configuration not stated)?
KDM5B inh: inactive

How did Cc1cccc(C)c1NC(=O)CN(C)S(=O)(=O)c1c(C)noc1C do in these assays?
KDM5B inh: inactive

What do the screens show for `COCC(C)NC(=O)c1csc2nc(-c3cccc(C(F)(F)F)c3)cn12` (configuration not stated)?
KDM5B inh: inactive

What do the screens show for `CCc1nc2c(=O)n(CC(=O)N3CCN(c4cccc(C)c4C)CC3)nc(C)c2s1`?
KDM5B inh: inactive

How did O=C(CCn1ccn2nc3c(c2c1=O)CCCC3)Nc1ccc(F)cc1 do in these assays?
KDM5B inh: inactive

What do the screens show for `COc1ccc2[nH]c(=O)c(CCC(=O)O)cc2c1`?
KDM5B inh: 28µM*

Results for COc1ccc(-c2cc(N3CCC(NC(=O)c4cccc(C#N)c4)C3)n[nH]2)cc1 (configuration not stated) ?
KDM5B inh: inactive

How did Cc1cc(C(=O)NCc2cccnc2)c(C)s1 do in these assays?
KDM5B inh: inactive

How did COCCN=C1Nc2ncccc2NC12CCCN(C(=O)c1cccc(OC)c1)C2 (configuration not stated) do in these assays?
KDM5B inh: 32µM*

Results for O=C(NCc1ccc(S(=O)(=O)N2CCOCC2)cc1)c1cc(-c2ccncc2)nc2ccccc12 ?
KDM5B inh: inactive

Results for CC1(COCC2CC2)COc2ccc(C(=O)NCc3ccccc3)cc2N1 (configuration not stated) ?
KDM5B inh: 35µM*

How did COc1cccc(C(=O)N2CC(Oc3cccc(-c4nc(-c5ccccc5)no4)c3)C2)c1 do in these assays?
KDM5B inh: inactive

What do the screens show for `O=C(CSc1nc(C(F)(F)F)nc2ccccc12)NC1CCCCCC1`?
KDM5B inh: inactive

How did Cc1ncsc1C(=O)NC(C)c1ccc(F)cc1 (configuration not stated) do in these assays?
KDM5B inh: inactive

What do the screens show for `Cc1nc(-c2ccc(OC3CCN(C(=O)CCc4nc5ccccc5[nH]4)C3)cc2)no1` (configuration not stated)?
KDM5B inh: inactive

What do the screens show for `C#CCN(C)C(=O)[C@@H]1CCCN1[C@@H](C(=O)NC)c1ccccc1F`?
KDM5B inh: inactive

How did CCCCN1C(=O)C2(CCN(C(=O)CC(C)(C)C)CC2)Nc2ccccc21 do in these assays?
KDM5B inh: inactive

How did Fc1ccc(-c2nc(CSc3ccc4c(c3)OCCO4)cs2)cc1 do in these assays?
KDM5B inh: inactive

Results for CC(=O)NC1(C)CCCN(Cc2cccc(-c3c(C)noc3C)c2)C1 (configuration not stated) ?
KDM5B inh: inactive

What do the screens show for `CCC(C)C(=O)NCc1ccc(COC)cc1` (configuration not stated)?
KDM5B inh: inactive

Results for COc1ccc2c(C)c(CC(=O)NCc3ccc(F)cc3)c(=O)oc2c1C ?
KDM5B inh: inactive

Results for O=C(NCCCc1ccncc1)C1CC12CCN(C(=O)c1cccc(C(F)(F)F)c1)CC2 (configuration not stated) ?
KDM5B inh: inactive

What do the screens show for `CC1=C(c2ccc(C)c(C)c2)S(=O)(=O)NC1=NCC(=O)NCc1ccccc1C`?
KDM5B inh: inactive

How did COc1ccc(OC2CN(C(=O)c3ccc4c(c3)OCO4)C2)cc1 do in these assays?
KDM5B inh: inactive
